Source: PubChem (several laboratories)
Most compounds without a hit are left out; they make up all but 6.7% or so of the library.
GDH-TPI inh: counter-screen for M. tuberculosis FBA inhibitors: GDH-TPI coupled enzymes; GDH-TPI coupled enzyme counterscreen, NADH absorbance; inhibition, % at 4.8 µM; 360,000 compounds, 1.2% hits; in the data active = inhibition above about 30%
BoNT F protease: blocks Botulinum neurotoxin F light chain protease; AID 588497; 360,000 compounds, 0.22% hits; Multiplex microsphere protease cleavage assay, flow cytometry; inhibition, % at 10 µM; in the data active = inhibition above about 35%, passing the limit was not always enough
BoNT-A LC inh2: BoNT A light chain protease inhibition; multiplex microsphere protease substrate cleavage, flow cytometry; 360,000 compounds, 0.17% hits; inhibition, % at 10 µM
Anthrax LF prot: anthrax lethal factor protease inhibition; P15917; inhibition, % at 10 µM; multiplex microsphere protease cleavage assay, LF; 360,000 compounds, 0.12% hits
Autofluor counter: counter-screen for toxin protease inhibitors: compound fluorescence; compound autofluorescence counterscreen, microsphere flow cytometry; stronger effect = higher value; fluorescence intensity (test concentration not listed); 360,000 compounds, 3.1% hits; in the data active = fluorescence intensity above about 16000
Mtb FBA inh: Mtb fructose-bisphosphate aldolase inhibition. inhibition, % at 1 µM. 360,000 compounds, 2.3% hits. purified M. tuberculosis FBA, fluorescence read-out. AID 588726; in the data active = inhibition above about 27%
Target sequence (P9WQA3 whole entry, looked up): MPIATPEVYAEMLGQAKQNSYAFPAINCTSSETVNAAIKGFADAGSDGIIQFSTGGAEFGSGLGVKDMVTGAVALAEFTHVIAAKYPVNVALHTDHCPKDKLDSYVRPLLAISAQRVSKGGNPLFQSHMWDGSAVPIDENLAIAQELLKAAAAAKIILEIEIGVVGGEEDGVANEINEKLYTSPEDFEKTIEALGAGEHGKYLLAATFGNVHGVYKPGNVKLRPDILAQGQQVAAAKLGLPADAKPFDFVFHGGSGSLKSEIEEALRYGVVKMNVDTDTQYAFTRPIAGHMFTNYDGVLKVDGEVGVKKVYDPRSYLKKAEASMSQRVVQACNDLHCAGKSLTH
Large screens that a line does not name were inactive. Cut-off read from the data, not from the text of the source, unless noted: active = inhibition above about 30%; inconclusive = no clear call, values can overlap the other calls; inactive = below that.

CCCc1nc2scc(-c3ccccc3)c2c(=O)n1N	Autofluor counter 23965
COc1ccc(N2CCN(C(=O)C3CCN(S(=O)(=O)c4cccs4)CC3)CC2)cc1	none
CC(C)(C)CC(=O)Nc1ccc(-c2cn3cccnc3n2)cc1	Mtb FBA inh active
c1ccc2c(N3CCCCC3)nc(N3CCOCC3)nc2c1	none
Cc1cc(C)nc(N2CCCC(C(=O)Nc3nnc(C)s3)C2)n1 (stereo unspecified)	none
CCCCOc1ccc(-n2nc(C)cc2C)nn1	none
O=C1/C(=C\c2cccs2)SC(=S)N1C1CCS(=O)(=O)C1 (stereo unspecified)	none
Cc1ccc(-c2nnc(-c3ccc(Br)cc3)o2)o1	none
C(=N\Nc1nc(N2CCOCC2)nc(N2CCOCC2)n1)/c1cccnc1	Autofluor counter 22356
COc1ccc(N2CCN(C(=O)COc3ccc4c(C)cc(=O)oc4c3C)CC2)cc1	none
CN(CCO)S(=O)(=O)c1ccc2c(c1)C(=NNC(N)=O)c1cc(S(=O)(=O)N(C)CCO)ccc1-2	GDH-TPI inh 56
COc1ccc(C(=O)Nc2ccc(N3CCN(Cc4ccccc4)CC3)cc2)cc1	none
CC1Cc2cc(/C(O)=C3/C(=O)C(=O)N(CCCn4ccnc4)C3c3ccc(F)cc3)ccc2O1 (stereo unspecified)	GDH-TPI inh 32
COc1ccc(-n2c3c(c(=O)[nH]c2=O)C(C(F)(F)F)(C(F)(F)F)N=C(CC(C)C)N3)cc1	Autofluor counter 19298
C=CCn1c(N)c(C(=O)NC2CCCCC2)sc1=S	Autofluor counter 23947
COc1ccc(-c2ccc(SCC(=O)Nc3cc(C)on3)nn2)cc1OC	Autofluor counter 25486
Cc1cccn2c(=O)c3cc(C#N)c(=O)n(-c4c(C)n(C)n(-c5ccccc5)c4=O)c3nc12	none
O=C(c1cc2c(s1)-c1ccccc1OC2)N1CCCC1	Mtb FBA inh active
CC(C)OC(=O)c1c(N)n(CC2CCCO2)c2nc3ccccc3nc12 (stereo unspecified)	Mtb FBA inh 190
CCC(=O)N1N=C(c2cccs2)CC1c1ccco1 (stereo unspecified)	none
CC1CN(C(=O)C2CC(=O)N(c3ccc(Cl)cc3)C2)CC(C)O1 (stereo unspecified)	none
CSc1nc2nc(C(F)(F)F)cc(-c3ccccc3)n2n1	BoNT F protease inconclusive, Mtb FBA inh 33.8
O=C(COc1ccc2c(c1)oc(=O)c1ccccc12)N[C@@H](Cc1ccccc1)C(=O)O	Mtb FBA inh 115
O=C(O)c1cc2cc(Cl)ccc2oc1=O	Autofluor counter 22395
CC(C)COc1ccc(CSCCNC(=S)Nc2ccccc2)cc1	Mtb FBA inh 74
COC(=O)[C@@]12CCCCN1[C@H](c1ccc(-c3ccc(OC)cc3)cc1)[C@H]1C(=O)N(C)C(=O)[C@H]12	none
ClCC1=Nc2ccccc2Cc2ccccc21	none
COc1ccccc1NC(=O)N1CCN(c2cc(-c3ccccc3)nc3ncnn23)CC1	BoNT-A LC inh2 inconclusive, Autofluor counter 22826
O=C(N/N=C/c1cccnc1)c1ccc(NC(=O)C(c2ccccc2)c2ccccc2)cc1	none
O=C(N/N=C/c1cc([N+](=O)[O-])ccc1O)c1ccc2c(c1)OCCO2	GDH-TPI inh 32
Cc1ccc(CN2CCS(=O)(=O)CC2)o1	none
O=P(Nc1ccccc1)(Nc1ccccc1)Oc1ccc(Cl)cc1	Autofluor counter 23234
CCc1c(C)n2nc(C)cc2[nH]c1=O	Autofluor counter 22318
Cc1ccccc1CN(c1ccc(C(N)=O)cc1)S(C)(=O)=O	Autofluor counter 16249
O=S(=O)(CCc1nnc(-c2ccccc2)o1)c1ccc2ccccc2c1	none
Cc1cc(NC(=O)CSc2nnc(Cc3cccn3C)n2CCc2ccccc2)no1	none
